The supplement of paper PMC7411054

How the values were obtained:
Test in all cases: phenotypically active (imaging signature differs from DMSO and reproducible) at any of 0.3-9 uM (binary (1 = active, 0 = inactive)); higher = active
Details in all cases: treatment time: 24 h
[1] = tested on: A549-ACTB-RAB5A
Outline: (§1)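 Phenotypic activity depended on meeting both a deviation and a reproducibility criterion. The fifteen gene-edited A549, HepG2 and WPMY1 reporter lines were treated at 0.3, 1, 3 or 9 µM for 24 h, four wells each, then imaged live with features normalised to solvent control wells. Deviation required ≥3 of 4 wells past the 95th percentile of control Euclidean distances, and reproducibility a median replicate Pearson correlation above the 95th percentile of non-replicates.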

[2] = tested on: A549-CANX-COX4
Outline: as §1

[3] = tested on: A549-GM130-SQSTM1
Outline: as §1

[4] = tested on: A549-TP53BP1-CLTA
Outline: as §1

[5] = tested on: A549-TUBA1B-RELA
Outline: as §1

[6] = tested on: HepG2-ACTB-RAB5A
Outline: as §1

[7] = tested on: HepG2-CANX-COX4
Outline: as §1

[8] = tested on: HepG2-GM130-SQSTM1
Outline: as §1

[9] = tested on: HepG2-TP53BP1-CLTA
Outline: as §1

[10] = tested on: HepG2-TUBA1B-RELA
Outline: as §1

[11] = tested on: WPMY1-ACTB-RAB5A
Outline: as §1

[12] = tested on: WPMY1-CANX-COX4
Outline: as §1

[13] = tested on: WPMY1-GM130-SQSTM1
Outline: as §1

[14] = tested on: WPMY1-TP53BP1-CLTA
Outline: as §1

[15] = tested on: WPMY1-TUBA1B-RELA
Outline: as §1

Measured: phenotypically active

O=C1CCc2c(ccc3ccccc23)O1 [Splitomicin]
inactive: [1] 0 | [2] 0 | [3] 0 | [4] 0 | [5] 0 | [6] 0 | [7] 0 | [8] 0 | [9] 0 | [10] 0 | [11] 0 | [12] 0 | [13] 0 | [14] 0 | [15] 0

COCCOC(=O)C1=C(C)NC(C)=C(C(=O)OC(C)C)C1c1cccc([N+](=O)[O-])c1 (stereo not given) [nimodipine]
inactive: [1] 0 | [2] 0 | [3] 0 | [4] 0 | [5] 0 | [6] 0 | [7] 0 | [8] 0 | [9] 0 | [10] 0 | [11] 0 | [12] 0 | [13] 0 | [14] 0 | [15] 0

Cc1ccc(-c2c(-c3nn(C)c4ncnc(N5CC[C@H](N6CCCCC6)C5)c34)cnn2C)cc1
inactive: [1] 0 | [2] 0 | [3] 0 | [4] 0 | [5] 0 | [6] 0 | [7] 0 | [8] 0 | [9] 0 | [10] 0 | [11] 0 | [12] 0 | [13] 0 | [14] 0 | [15] 0

NC1=NCC2c3ccccc3Cc3ccccc3N12 (stereo not given) [epinastine]
inactive: [1] 0 | [2] 0 | [3] 0 | [4] 0 | [5] 0 | [6] 0 | [7] 0 | [8] 0 | [9] 0 | [10] 0 | [11] 0 | [12] 0 | [13] 0 | [14] 0 | [15] 0

CCOCCn1c(N2CCCN(C)CC2)nc2ccccc21 [emedastine]
inactive: [1] 0 | [2] 0 | [3] 0 | [4] 0 | [5] 0 | [6] 0 | [7] 0 | [8] 0 | [9] 0 | [10] 0 | [11] 0 | [12] 0 | [13] 0 | [14] 0 | [15] 0

C=C[C@H]1[C@H](O[C@@H]2O[C@H](CO)[C@@H](O)[C@H](O)[C@H]2O)OC=C2C(=O)NCC[C@H]21 [Bakankosine]
inactive: [1] 0 | [2] 0 | [3] 0 | [4] 0 | [5] 0 | [6] 0 | [7] 0 | [8] 0 | [9] 0 | [10] 0 | [11] 0 | [12] 0 | [13] 0 | [14] 0 | [15] 0

CO[C@@]12[C@H](COC(N)=O)C3=C(C(=O)C(C)=C(N)C3=O)N1C[C@@H]1N[C@@H]12 [mitomycin]
inactive: [1] 0 | [2] 0 | [3] 0 | [4] 0 | [5] 0 | [6] 0 | [7] 0 | [8] 0 | [9] 0 | [10] 0 | [11] 0 | [12] 0 | [13] 0 | [14] 0 | [15] 0

CS(=O)(=O)OCCCCOS(C)(=O)=O [busulfan]
inactive: [1] 0 | [2] 0 | [3] 0 | [4] 0 | [5] 0 | [6] 0 | [7] 0 | [8] 0 | [9] 0 | [10] 0 | [11] 0 | [12] 0 | [13] 0 | [14] 0 | [15] 0

N[C@@H](CSC(c1ccccc1)(c1ccccc1)c1ccccc1)C(=O)O [S-Trityl-L-cysteine]
inactive: [1] 0 | [2] 0 | [3] 0 | [4] 0 | [5] 0 | [6] 0 | [7] 0 | [8] 0 | [9] 0 | [10] 0 | [11] 0 | [12] 0 | [13] 0 | [14] 0 | [15] 0

NCCc1ccc(O)c(O)c1 [dopamine]
inactive: [1] 0 | [2] 0 | [3] 0 | [4] 0 | [5] 0 | [6] 0 | [7] 0 | [8] 0 | [9] 0 | [10] 0 | [11] 0 | [12] 0 | [13] 0 | [14] 0 | [15] 0

CC(C[N+](C)(C)C)OC(N)=O (stereo not given) [bethanechol]
inactive: [1] 0 | [2] 0 | [3] 0 | [4] 0 | [5] 0 | [6] 0 | [7] 0 | [8] 0 | [9] 0 | [10] 0 | [11] 0 | [12] 0 | [13] 0 | [14] 0 | [15] 0

CC(C)NCCCC1(C(N)=O)c2ccccc2-c2ccccc21 [indecainide]
inactive: [1] 0 | [2] 0 | [3] 0 | [4] 0 | [5] 0 | [6] 0 | [7] 0 | [8] 0 | [9] 0 | [10] 0 | [11] 0 | [12] 0 | [13] 0 | [14] 0 | [15] 0

COC1=C(O)C(=O)c2ccccc2C1=O [2-hydroxy-3-methoxy-naphtoquinone]
inactive: [1] 0 | [2] 0 | [3] 0 | [4] 0 | [5] 0 | [6] 0 | [7] 0 | [8] 0 | [9] 0 | [10] 0 | [11] 0 | [12] 0 | [13] 0 | [14] 0 | [15] 0

COc1c(OC2OC(CO)[C@@H](O)[C@H](O)[C@H]2O)cc2c(c1OC)-c1ccc(OC)c(=O)cc1[C@@H](NC(C)=O)CC2 (stereo not given in full) [Colchicoside]
inactive: [1] 0 | [2] 0 | [3] 0 | [4] 0 | [5] 0 | [6] 0 | [7] 0 | [8] 0 | [9] 0 | [10] 0 | [11] 0 | [12] 0 | [13] 0 | [14] 0 | [15] 0

CC(C)(C)NS(=O)(=O)c1cncc(-c2cc(F)c3nc(N)nn3c2)c1
inactive: [1] 0 | [2] 0 | [3] 0 | [4] 0 | [5] 0 | [6] 0 | [7] 0 | [8] 0 | [9] 0 | [10] 0 | [11] 0 | [12] 0 | [13] 0 | [14] 0 | [15] 0

CC1CCC(C(C)C)C(O)C1 [L-menthol]
inactive: [1] 0 | [2] 0 | [3] 0 | [4] 0 | [5] 0 | [6] 0 | [7] 0 | [8] 0 | [9] 0 | [10] 0 | [11] 0 | [12] 0 | [13] 0 | [14] 0 | [15] 0

CN1[C@@H](CC(=O)c2ccccc2)CCC[C@H]1C[C@H](O)c1ccccc1 [Lobeline alpha (-) hydrochoride]
inactive: [1] 0 | [2] 0 | [3] 0 | [4] 0 | [5] 0 | [6] 0 | [7] 0 | [8] 0 | [9] 0 | [10] 0 | [11] 0 | [12] 0 | [13] 0 | [14] 0 | [15] 0

O=c1[nH]cnc2c1ncn2[C@H]1CC[C@@H](CO)O1 [Didanosine]
inactive: [1] 0 | [2] 0 | [3] 0 | [4] 0 | [5] 0 | [6] 0 | [7] 0 | [8] 0 | [9] 0 | [10] 0 | [11] 0 | [12] 0 | [13] 0 | [14] 0 | [15] 0

Cc1cc2cc(NS(=O)(=O)c3ccc(C#N)cc3)ccc2n(C)c1=O
inactive: [1] 0 | [2] 0 | [3] 0 | [4] 0 | [5] 0 | [6] 0 | [7] 0 | [8] 0 | [9] 0 | [10] 0 | [11] 0 | [12] 0 | [13] 0 | [14] 0 | [15] 0

CC[N+](C)(CC)CCOC(=O)C1c2ccccc2Oc2ccccc21 [methantheline]
inactive: [1] 0 | [2] 0 | [3] 0 | [4] 0 | [5] 0 | [6] 0 | [7] 0 | [8] 0 | [9] 0 | [10] 0 | [11] 0 | [12] 0 | [13] 0 | [14] 0 | [15] 0

N[C@@H](Cc1ccc(O)c(O)c1)C(=O)O [levodopa]
inactive: [1] 0 | [2] 0 | [3] 0 | [4] 0 | [5] 0 | [6] 0 | [7] 0 | [8] 0 | [9] 0 | [10] 0 | [11] 0 | [12] 0 | [13] 0 | [14] 0 | [15] 0

CCCc1nc(C)c2c(C)nc3ccc(OC)nc3n12
inactive: [1] 0 | [2] 0 | [3] 0 | [4] 0 | [5] 0 | [6] 0 | [7] 0 | [8] 0 | [9] 0 | [10] 0 | [11] 0 | [12] 0 | [13] 0 | [14] 0 | [15] 0

COc1ccc(C(C)=O)c(O)c1 [2'-Hydroxy-4'-Methoxyacetophenone]
inactive: [1] 0 | [2] 0 | [3] 0 | [4] 0 | [5] 0 | [6] 0 | [7] 0 | [8] 0 | [9] 0 | [10] 0 | [11] 0 | [12] 0 | [13] 0 | [14] 0 | [15] 0
